G9a inh – blocks human histone lysine methyltransferase G9a; Potency, µM (titrated, usually from 102 µM), most hits filed as inhibitors; G9a H3K9 monomethylation, AlphaScreen, 2 h; 350,000 tested, 8.8% active; Q96KQ7; AID 504332; also: nearly all actives have a fitted effect of over 75% in size
Target sequence (Q96KQ7 913-1193 limits assumed): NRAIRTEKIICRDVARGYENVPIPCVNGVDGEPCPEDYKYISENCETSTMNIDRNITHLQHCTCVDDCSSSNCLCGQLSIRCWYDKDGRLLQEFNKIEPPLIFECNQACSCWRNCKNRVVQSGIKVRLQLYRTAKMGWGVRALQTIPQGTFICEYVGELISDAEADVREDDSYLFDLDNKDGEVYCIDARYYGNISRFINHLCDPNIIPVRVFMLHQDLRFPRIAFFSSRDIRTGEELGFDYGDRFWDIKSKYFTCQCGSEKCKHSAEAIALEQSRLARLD
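Using a bead-based AlphaScreen, monomethylated H3K9 product from 2 h room-temperature reactions (G9a 20 nM, peptide 500 nM, SAM 20 uM) was detected with 0.5 ug/mL rabbit anti-H3K9me1 antibody.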
Sfp inh – Sfp phosphopantetheinyl transferase inhibition; 310,000 tested, 3.5% active; Biochemical Sfp PPTase activity, qHTS; Potency, µM, actives largely listed as inhibitors;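 also: the enzyme is Sfp with the accession as filed and its product quenches rhodamine fluorescence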
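Reaction rates are the 30-min fluorescence difference (ex 525, em 598 nm) in wells containing 15 nM Sfp, 5 uM rhodamine-CoA and 12.5 uM BHQ-2-YbbR at pH 7.6 with 10 mM MgCl2.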
JMJD2A Tudor – JMJD2A Tudor domain (human) inhibition; AlphaScreen JMJD2A-Tudor / H3K4me3 peptide binding; O75164; 390,000 tested, 4.4% active; Potency, µM (doses to about 114 µM), hits mostly inhibitors; also: nearly all actives have a fitted effect of over 50% in size
HP1b chromo inh – HP1-beta chromodomain-methylated histone interaction inhibition; AlphaScreen HP1-beta / biotin-H3K9me3 peptide binding; Potency, µM (top dose mostly 114 µM), hits mostly inhibitors; 390,000 tested, 0.56% active; AID 540317; also: nearly all actives have a fitted effect of over 70% in size
Target sequence (P83916 whole entry, looked up): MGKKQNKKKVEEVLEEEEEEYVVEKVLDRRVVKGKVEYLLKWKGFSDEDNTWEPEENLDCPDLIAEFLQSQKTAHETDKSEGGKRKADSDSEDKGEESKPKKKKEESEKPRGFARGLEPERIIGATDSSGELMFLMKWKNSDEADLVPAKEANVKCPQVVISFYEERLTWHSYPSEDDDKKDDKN
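Compound inhibition of the preformed complex between 50 nM HP1-beta and 50 nM biotinylated H3K9me3 peptide was read by AlphaScreen. Buffer was PBS pH 7.4 with 0.01% Tween-20. Incubations ran 30 min at room temperature, with 10 ug/mL donor/acceptor beads.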
BAZ2B block – BAZ2B (human) inhibition. Q9UIF8. AID 504333. 360,000 tested, 4.4% active. Potency, µM (titrated, usually from 114 µM), hits mostly inhibitors. AlphaScreen BAZ2B-H3K14Ac peptide displacement; also: nearly all actives have a fitted effect of over 60% in size
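AlphaScreen displacement of biotin-H3(5-23)K14Ac peptide (50 nM final) from BAZ2B (50 nM final) in PBS pH 7.4, 0.01% Tween-20; complex preformed 30 min RT, then compounds (top 110 uM) 30 min RT, beads 20 min dark.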
Each line names hits and unclear results; the compound was inactive in the other large screens. In the library only some 12% were active in any assay of this set; here they are far more common. Calls follow the shape of the dose curve; as a rule, active = well fitted curve in the direction sought with a large enough effect; inconclusive = small, poorly fitted or top-dose-only effect, or another doubt; inactive = no such curve, though single readings can be large; an effect the other way counts as inactive or inconclusive.

CCN(CC)c1ccc(/C=N/NC(=O)OC)c(O)c1	G9a inh inconclusive
COc1cccc(CN2CCN(C(c3ccccc3)c3ccccc3)CC2)c1O	Sfp inh inconclusive, JMJD2A Tudor 50µM, HP1b chromo inh inconclusive, BAZ2B block 35µM (no result: G9a inh)
COc1ccc(Oc2ncc3nc(-c4ccc(Cl)cc4)c(=O)n(CCC#N)c3n2)cc1	none (no result: JMJD2A Tudor, HP1b chromo inh, BAZ2B block)
CC(C)c1ccc(NC2CCCN(C(=O)c3ccc4nccnc4c3)C2)cc1 (configuration not stated)	G9a inh 79µM
Cc1cccc(-c2ocnc2C(=O)Nc2ccccc2NC(=O)c2ccccn2)c1	Sfp inh 45µM
O=[N+]([O-])c1cccc(S(=O)(=O)N/N=C\c2ccc3c(c2)OCO3)c1	none
CCC1C2CN(C(C)=O)CC=C2C(C#N)=C(N)C1(C#N)C#N (configuration not stated)	G9a inh 45µM
CCN(CC)c1ccc(CNC23CN4CN(CN(C4)C2)C3)cc1	G9a inh 3.2µM, JMJD2A Tudor inconclusive
O=C(Nc1ccc(N2CCCC2)cc1)c1cc2ccccc2o1	Sfp inh inconclusive, JMJD2A Tudor inconclusive, BAZ2B block 25µM (no result: G9a inh)
COc1cc(NS(=O)(=O)c2ccc(C)cc2)c2ncccc2c1	none
CCCc1c(C)[nH]c2nc3ccccc3n2c1=O	none
C=CCn1c(=S)[nH]c2sccc2c1=O	G9a inh 12.6µM, JMJD2A Tudor inconclusive
CCn1nc(C)c(/C=C2\CCCC3=C2OC(N)=C(C#N)C3c2c(C)nn(CC)c2C)c1C (configuration not stated)	G9a inh 50µM (no result: JMJD2A Tudor, HP1b chromo inh)
O=c1oc2ccc(Cl)cc2nc1/C=C(\O)c1ccco1	G9a inh 8.91µM, Sfp inh inconclusive, JMJD2A Tudor 89.1µM, BAZ2B block 35.5µM
O=C(CSc1nnc(-c2ccccc2)n1Cc1ccco1)NCc1ccc2c(c1)OCO2	G9a inh 45µM, Sfp inh inconclusive
Cc1ccc(C(=O)N(C)CC(=O)Nc2cccc(C)c2C)o1	none
COc1ccccc1NS(=O)(=O)c1cc([N+](=O)[O-])ccc1N/N=C/c1sc(N2CCOCC2)nc1-c1ccccc1	G9a inh 40µM, Sfp inh inconclusive, HP1b chromo inh inconclusive, BAZ2B block inconclusive
CN1C(=O)/C(=C\c2ccccc2OCc2ccccc2)SC1=S	none
O=C1c2ccccc2C(=O)C2OC12 (configuration not stated)	G9a inh 8.91µM, Sfp inh inconclusive (no result: JMJD2A Tudor, HP1b chromo inh)
CCOC(=O)c1c(N2C(=O)CC(Sc3ccccc3C(=O)O)C2=O)sc(C)c1C (configuration not stated)	Sfp inh 7.94µM, BAZ2B block 50.1µM (no result: G9a inh)
CC(C)COC(=O)c1ccc(N2C(=O)c3ccccc3C2=O)cc1	none
CCc1c(C)nc2nc(-c3ccccc3)nn2c1NCc1ccc(C)cc1	none (no result: Sfp inh)
Cc1ccc(C(C[N+](=O)[O-])Sc2ccc(N)cc2)cc1 (configuration not stated)	G9a inh 40µM, Sfp inh 5.6µM, BAZ2B block inconclusive
COc1ccc(CC(=O)Nc2nc(-c3cc(OC)ccc3OC)cs2)cc1	G9a inh inconclusive
Cc1cccc(N2N=C(C(=O)Nc3nc(C)cs3)CCC2=O)c1	G9a inh inconclusive, BAZ2B block inconclusive
COc1ccc(COC(=O)c2ccc3c(=O)n4c(nc3c2)CCC4)cc1F	none (no result: JMJD2A Tudor, HP1b chromo inh)
Cc1c(Cc2ccccc2)sc(/N=C/c2c(O)ccc3ccccc23)c1C(N)=O	G9a inh 3.2µM, Sfp inh 35µM, JMJD2A Tudor inconclusive, HP1b chromo inh inconclusive, BAZ2B block inconclusive
COc1cccc(C2NC(=S)NC(C)=C2C(=O)c2ccccc2)c1OC (configuration not stated)	G9a inh 22µM, BAZ2B block inconclusive
CN(C)CCCN1c2ccc([N+](=O)[O-])cc2CCc2cc([N+](=O)[O-])ccc21	JMJD2A Tudor 18µM, HP1b chromo inh inconclusive (no result: G9a inh, Sfp inh, BAZ2B block)
CCO/C(C)=N/n1c2nc3ccccc3nc2c2c(=O)n(Cc3ccccc3Cl)c(C)nc21	none
O=C(NC(=S)Nc1ccc(N2CCCCC2)cc1)c1ccco1	G9a inh inconclusive, JMJD2A Tudor 40µM, HP1b chromo inh 16µM, BAZ2B block 45µM
Cc1nc2ccccc2n1/N=C/c1ccc([N+](=O)[O-])s1	G9a inh 50µM
